About 8,600 (12%) of roughly 69,000 compounds showed an effect of 50% or more. This is one part of a sample in which strong results are shown more often than they occur.
Test system: Plasmodium berghei
Test: Screen against P. berghei liver stage (PbLuc), transformed with Luciferase, at 10uM
Assay type: functional, HepG2
Details: tested at 10 uM

Row | SMILES | INHIBITION
1 | Cc1ccc(-c2ncc(C(=O)NCCNC(=O)C3CC3)s2)c(C)c1 | -91.8%
2 | CCc1nc(C)c(C(=O)NCCNc2ncnc3sccc23)s1 | 93.3%
3 | CN(C)C(=O)COC[C@@]12CCC[C@@H]1CN(C1CCC1)C2 | 12.7%
4 | CCN(CC)CC1CN(Cc2nccs2)Cc2nccn2C1 (stereo not drawn) | -42.8%
5 | CNC(=O)CCc1cc(C2CCNCC2)nc(C)n1 | 27.8%
6 | CC1c2ncc(CNC(=O)C3CC3)n2CCN1Cc1cnn(C)c1 (stereo not drawn) | -8.94%
7 | COCCCNc1c(-c2ccc(Cl)cc2)c(=O)c1=O | 60.8%
8 | CNc1nc(C)c(C(=O)N2CCCCC2CCN2CCOCC2)s1 (stereo not drawn) | 13.6%
9 | COc1ccc2c(c1)CC(C1CCOCC1)N(C(=O)c1ccn(C)n1)C2 (stereo not drawn) | 2.45%
10 | CCc1[nH]c2c(CNC(=O)C3CCN(C)C3)cc(C)cc2c1C (stereo not drawn) | 14.9%
11 | CN(C)c1ncccc1CNS(=O)(=O)c1ccc(C(N)=O)cc1 | -3.2%
12 | O=C(c1cnccn1)N1CCCC2(CCN(Cc3ccc(F)cc3)C2)C1 (stereo not drawn) | 8.03%
13 | COc1ccc2cc(C3CN(C(=O)C4CCOCC4)CCO3)ccc2c1 (stereo not drawn) | 66.8%
14 | CCN(CC)C(CNS(=O)(=O)c1ccc(C(N)=O)cc1)c1ccco1 (stereo not drawn) | 54.3%
15 | CS(=O)(=O)N1CCN(Cc2ccc(F)cc2Br)CC1 | 35.4%
16 | COc1cccc(NC(=O)CN(C(C)C)C2CC2)c1 | 20%
17 | OCCN1CCC2(CCc3cc(-c4ccoc4)ccc32)CC1 | 28.2%
18 | CS(=O)(=O)N1CCC(O)(Cn2c(C3CC3)nc3ccccc3c2=O)CC1 | 38.1%
19 | O=C(NC1CC1)C1=CC2(CCN(CCO)CC2)c2ccccc21 | 28.4%
20 | CC(=O)c1cc(CN2C[C@@H](N(C)C)[C@H](C(C)C)C2)cs1 | 13.7%
21 | Cn1cc(NC(=O)N2CCC(Cc3ccccc3)CC2)ccc1=O | 20.45%
22 | CC(=O)Nc1ncc(S(=O)(=O)N2CCC(C)CC2)s1 | 61.2%
23 | Cc1cccc(CN2CCOCC3(CCN(C4CCOCC4)C3)C2)c1 (stereo not drawn) | -35.9%
24 | COc1cc(NC(=O)C2CC(=O)N(c3cccc(F)c3)C2)ncn1 (stereo not drawn) | 6.34%
25 | COc1c(C2CCCN2C(=O)c2cscn2)c(C)nn1C (stereo not drawn) | 38.8%
26 | Cc1cc(CN2CC[C@H]3C(=O)N(c4ccccc4)CCO[C@H]3C2)no1 | -33.5%
27 | Cc1cccc2nc(C(=O)N3CCC4(CCC(=O)N(C)C4)CC3)c(F)n12 | 33.4%

Row | SMILES | INHIBITION
28 | Cc1cnn(CC2CN(CCCS(=O)(=O)N(C)C)CCO2)c1 (stereo not drawn) | 77.8%
29 | Cn1ccnc1CN1CCN2C[C@H](Oc3cccc(F)c3)C[C@H]2C1 | 38.5%
30 | CN(C)S(=O)(=O)N1CC[C@]2(C[C@H](Oc3cccnc3)CO2)C1 | 0%
31 | CCN1C[C@H]2C3(CCN(C(=O)NC(C)C)CC3)CC[C@@]2(C(=O)N(C)C)C1 | 28.5%
32 | O=C1CC(c2ccncc2)C2(CCN(CCc3ccccc3)CC2)N1 (stereo not drawn) | 90.8%
33 | CC(C)c1noc(CCNC(=O)N2CCC(O)(C(F)(F)F)C2)n1 (stereo not drawn) | 36.5%
34 | CN(C)C(=O)COC[C@]12COC[C@H]1CN(C1CCCC1)C2 | 56.6%
35 | CNC(=O)C1(C)CN(c2nc(C)cc(C)n2)CCO1 (stereo not drawn) | -3.94%
36 | COc1ccc(CN2CCc3ncnc(OC(C)C)c3CC2)cc1 | 56.7%
37 | COC(=O)CNC(=O)c1sccc1N(C)S(=O)(=O)c1ccc(Cl)cc1 | 20.1%
38 | COCCOc1cc(C)ccc1NC(=O)N(C)Cc1cnn(C)c1 | -58%
39 | Cc1csc(NC(=O)CN(C)CC2CCCN2c2cccnn2)n1 (stereo not drawn) | 48.5%
40 | Cc1cc2nc(SCC(=O)N3CCCC3)n(-c3ccccc3)c(=O)c2[nH]1 | 16.6%
41 | Cc1nc([C@H]2C[C@@H]3CCN(Cc4ccc5c(c4)OCO5)C[C@H]3O2)no1 | 59.3%
42 | CCN1CC2(CCC1=O)CCN(Cc1cccc(C#N)c1)CC2 | 33.4%
43 | CC(SCC(=O)N(C)CC(=O)NC1CC1)c1ccc(F)c(F)c1 (stereo not drawn) | -18.9%
44 | N#Cc1ccc(NCc2cccc(COC3CCOCC3)c2)nc1 | 7.58%
45 | CN(Cc1cccc(-n2cccn2)c1)C(=O)c1ccnc(N)c1 | 21.2%
46 | CCCc1nc(CN(CC)C(=O)c2ccc(OC)c(OC)c2)no1 | 30.1%
47 | N#Cc1cccc(N2CCC3(CC2)Nc2ccccc2NC3=O)n1 | 14.3%
48 | O=C(c1cccc(O)n1)N1CCC(O)(CN2CCC(F)(F)CC2)C1 (stereo not drawn) | -21.6%
49 | O=C(c1ccc(NCc2cccc(F)c2)cc1)N1CCCC1 | -16.1%
50 | COc1ccccc1CN(CC1CCCO1)C(=O)c1scnc1C (stereo not drawn) | -9.08%
51 | CN(Cc1cccc(OCCO)c1)Cc1cccc2ncccc12 | 76.6%
52 | O=C(CC1COCCN1)N1CCC2(CCc3ccccc32)CC1 (stereo not drawn) | -60.2%
53 | CS(=O)(=O)N1CCC(CNc2c(Cl)cccc2C#N)CC1 | 19.7%

— ChEMBL document CHEMBL4513216, “Probing the Open Global Health Chemical Diversity Library for Multistage-Active Starting Points for Next-Generation Antimalarials” (ACS Infect Dis, 2020)
